# Legend:
# Experiment in all cases: PBM binding z-score (relative to random genomic background probes); higher = stronger binding; sequences stand for … in GC…GCGATTGACAGCGTAGAATGAAGG
# [1] = system: FXR:RXRa (NR concentration 270 nM, RXRa partner concentration 90 nM)
# Summary of the method: (§1)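 Binding z-scores were set against random background probes. The data came from custom Agilent 4×180K protein-binding microarrays carrying double-stranded probes with 34-nt variable regions, incubated 1 h with ligand-free nuclear receptor dimers. Partner-specific antibodies detected binding, and scanned fluorescence was regression-normalized.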
# [2] = system: LXRa:RXRa (NR concentration 270 nM, RXRa partner concentration 90 nM)
# Summary of the method: as §1
# [3] = system: LXRa homodimer (NR concentration 270 nM)
# Summary of the method: as §1
# [4] = system: LXRb:RXRa (NR concentration 270 nM, RXRa partner concentration 90 nM)
# Summary of the method: as §1
# [5] = system: LXRb homodimer (NR concentration 270 nM)
# Summary of the method: as §1
# [6] = system: PPARa:RXRa (NR concentration 270 nM, RXRa partner concentration 90 nM)
# Summary of the method: as §1
# [7] = system: PPARg:RXRa (NR concentration 180 nM, RXRa partner concentration 90 nM)
# Summary of the method: as §1
# [8] = system: PPARg:RXRa 270nM:90nM, anti-RXR (NR concentration 270 nM, RXRa partner concentration 90 nM)
# Summary of the method: as §1
# [9] = system: PPARg:RXRa 30nM:10nM, anti-RXR (NR concentration 30 nM, RXRa partner concentration 10 nM)
# Summary of the method: as §1
# [10] = system: PPARg:RXRa 90nM:30nM, anti-RXR (NR concentration 90 nM, RXRa partner concentration 30 nM)
# Summary of the method: as §1
# [11] = system: PPARg:RXRa DBDmut IVT, anti-RXR (DBD mutation: RXRa K156A/R161A, NR concentration 270 nM, RXRa partner concentration 90 nM)
# Summary of the method: as §1
# [12] = system: PPARg:RXRa IVT, anti-PPARg (NR concentration 270 nM, RXRa partner concentration 90 nM)
# Summary of the method: as §1
# [13] = system: PPARg DBDmut:RXRa IVT, anti-PPARg (DBD mutation: PPARg1 K132A/R137A, NR concentration 270 nM, RXRa partner concentration 90 nM)
# Summary of the method: as §1
# [14] = system: PPARg DBDmut IVT, anti-PPARg (DBD mutation: PPARg1 K132A/R137A, NR concentration 270 nM)
# Summary of the method: as §1
# [15] = system: PPARg homodimer (NR concentration 180 nM)
# Summary of the method: as §1
# [16] = system: PXR:RXRa (NR concentration 270 nM, RXRa partner concentration 90 nM)
# Summary of the method: as §1
# [17] = system: PXR homodimer (NR concentration 270 nM)
# Summary of the method: as §1
# [18] = system: RARa:RXR (NR concentration 270 nM, RXRa partner concentration 90 nM)
# Summary of the method: as §1
# [19] = system: RARa homodimer (NR concentration 270 nM)
# Summary of the method: as §1
# [20] = system: RARb:RXRa (NR concentration 270 nM, RXRa partner concentration 90 nM)
# Summary of the method: as §1
Sequence,PBM binding z-score [1],PBM binding z-score [2],PBM binding z-score [3],PBM binding z-score [4],PBM binding z-score [5],PBM binding z-score [6],PBM binding z-score [7],PBM binding z-score [8],PBM binding z-score [9],PBM binding z-score [10],PBM binding z-score [11],PBM binding z-score [12],PBM binding z-score [13],PBM binding z-score [14],PBM binding z-score [15],PBM binding z-score [16],PBM binding z-score [17],PBM binding z-score [18],PBM binding z-score [19],PBM binding z-score [20]
CCGACTGGGGCATAAAGTTACCATAAGCCAGCCC,-0.335,-0.54,-0.298,-0.42,-1.15,0.0732,0.855,0.803,-0.215,0.313,2.19,1.79,-0.543,-1.06,-0.724,-0.621,-0.245,-0.613,-0.145,0.149
CCAGACAGGTGAGAAGGTAAGTCAGCCTCGATTA,0.146,0.152,-0.318,0.215,-0.265,0.66,0.255,0.254,-0.405,-0.0734,0.908,0.37,-1.11,-0.901,0.826,0.0674,0.339,0.396,0.66,0.566
TTACCAAGGTGAGCAGAGGTCGTTGATCCAACTC,1.14,1.86,-0.283,1.37,-0.627,2.38,2.17,2.89,0.857,2.68,0.947,2.49,-0.426,-0.173,0.497,4.23,-0.112,2.23,-0.99,1.99
TCGAGTAGGTTAGTCGTGGCATTCAGCCAACATA,-0.318,-0.31,-0.35,-0.47,-1.11,0.293,-0.232,0.763,1.36,0.958,2.28,1.66,-0.875,-1.07,-0.343,-0.558,-0.596,-0.421,-0.619,-0.00522
CGTCCAAGGTCAGCCGGTCAGTGAAAGCGACGTG,5.37,3.63,0.364,2.5,-0.165,4.18,2.43,3.24,0.459,1.79,2.51,2.75,-0.217,-1.45,2.55,2.9,0.408,3.71,0.671,5
AGAATGAGGTTATACGTAGATCAGGGGAGAAAGT,1.99,1.93,0.147,1.96,0.558,3.05,1.83,2.06,0.697,1.06,4.24,2.13,1.07,0.577,0.74,1.36,0.423,1.87,1.13,1.45
CTACCAAGGTGAACAAGGTCGTCGATTACTATTC,1.41,1.49,0.0578,1.95,-0.568,2.77,1.41,1.59,0.0715,0.943,2.69,2.94,0.293,-0.426,1.09,2.61,0.761,2.65,0.41,2.27
ACTATTAGTTGAGTTAGGGCAACCGATACGACGC,-0.00299,-0.201,0.321,-0.189,0.544,-0.0901,0.832,0.293,0.372,0.303,-0.0972,0.498,1.2,0.707,0.995,0.111,0.462,-0.0618,1.3,0.797
CCTTACGGGTCAAGGTCATAGCACGGGTGGTACG,6.75,5.29,1.9,4.12,0.624,5.78,6.03,5.86,2.53,4.68,1.92,4.64,0.493,-0.425,2.88,5.05,1.3,5.28,0.441,5
GCGAATGGGGCAAAGCAGGTTACCATAAGGTTGG,0.135,0.262,-0.483,0.474,-0.239,1.31,0.647,0.187,-0.478,-0.292,1.67,1.37,-0.887,-1.21,0.664,0.467,-0.414,0.571,-0.509,1.1
TCATATAGGTAAACGGTGAAAGTCGGTGTGGTAA,0.188,0.878,0.118,0.712,-0.229,2.17,2.41,4.15,4.43,4.57,4.37,3.34,1.61,0.702,0.811,0.39,0.405,0.111,0.67,0.522
TCATAGAGGTAAAAGGTGAAAGTCGGTGTGGTAA,1.97,1.96,-0.0856,2.03,-0.828,4.69,6.33,6.66,5.72,7.33,2.72,3.24,0.0344,-0.0644,0.851,2.07,-0.248,3.86,0.918,2.07
TAGCCTAGGTCATTCAGGGGCCAGTTTAGAAAGC,4.19,3.81,1,3.32,0.887,3.8,1.98,2.15,0.497,1.59,1.47,2.77,0.115,0.428,0.877,2.37,-0.0546,3.52,-0.367,3.61
CCTAGCAGGCCAATTTGGGTCACTCAAGGCTTGA,1.3,1.3,-0.0886,1.16,-1.16,2.37,0.558,0.917,-0.434,0.671,2.7,2.91,-1.03,-1.39,0.323,1.12,-0.236,1.52,-0.55,1.29

# Source: the supplement of paper PMC6555819
